Compound activity from PubChem BioAssay.
FAS-TE inh – blocks the thioesterase domain of human fatty acid synthase | recombinant FAS-TE, OMFH fluorogenic substrate, fluorescence endpoint | inhibition, % at 15 µM | P49327 | actives 0.67% (n = 360,000);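 active = compounds whose normalised, plate-corrected inhibition of enzyme fluorescence in the single-dose primary screen is 50% or more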
Target sequence (P49327 whole entry, looked up, the tested form may be a part): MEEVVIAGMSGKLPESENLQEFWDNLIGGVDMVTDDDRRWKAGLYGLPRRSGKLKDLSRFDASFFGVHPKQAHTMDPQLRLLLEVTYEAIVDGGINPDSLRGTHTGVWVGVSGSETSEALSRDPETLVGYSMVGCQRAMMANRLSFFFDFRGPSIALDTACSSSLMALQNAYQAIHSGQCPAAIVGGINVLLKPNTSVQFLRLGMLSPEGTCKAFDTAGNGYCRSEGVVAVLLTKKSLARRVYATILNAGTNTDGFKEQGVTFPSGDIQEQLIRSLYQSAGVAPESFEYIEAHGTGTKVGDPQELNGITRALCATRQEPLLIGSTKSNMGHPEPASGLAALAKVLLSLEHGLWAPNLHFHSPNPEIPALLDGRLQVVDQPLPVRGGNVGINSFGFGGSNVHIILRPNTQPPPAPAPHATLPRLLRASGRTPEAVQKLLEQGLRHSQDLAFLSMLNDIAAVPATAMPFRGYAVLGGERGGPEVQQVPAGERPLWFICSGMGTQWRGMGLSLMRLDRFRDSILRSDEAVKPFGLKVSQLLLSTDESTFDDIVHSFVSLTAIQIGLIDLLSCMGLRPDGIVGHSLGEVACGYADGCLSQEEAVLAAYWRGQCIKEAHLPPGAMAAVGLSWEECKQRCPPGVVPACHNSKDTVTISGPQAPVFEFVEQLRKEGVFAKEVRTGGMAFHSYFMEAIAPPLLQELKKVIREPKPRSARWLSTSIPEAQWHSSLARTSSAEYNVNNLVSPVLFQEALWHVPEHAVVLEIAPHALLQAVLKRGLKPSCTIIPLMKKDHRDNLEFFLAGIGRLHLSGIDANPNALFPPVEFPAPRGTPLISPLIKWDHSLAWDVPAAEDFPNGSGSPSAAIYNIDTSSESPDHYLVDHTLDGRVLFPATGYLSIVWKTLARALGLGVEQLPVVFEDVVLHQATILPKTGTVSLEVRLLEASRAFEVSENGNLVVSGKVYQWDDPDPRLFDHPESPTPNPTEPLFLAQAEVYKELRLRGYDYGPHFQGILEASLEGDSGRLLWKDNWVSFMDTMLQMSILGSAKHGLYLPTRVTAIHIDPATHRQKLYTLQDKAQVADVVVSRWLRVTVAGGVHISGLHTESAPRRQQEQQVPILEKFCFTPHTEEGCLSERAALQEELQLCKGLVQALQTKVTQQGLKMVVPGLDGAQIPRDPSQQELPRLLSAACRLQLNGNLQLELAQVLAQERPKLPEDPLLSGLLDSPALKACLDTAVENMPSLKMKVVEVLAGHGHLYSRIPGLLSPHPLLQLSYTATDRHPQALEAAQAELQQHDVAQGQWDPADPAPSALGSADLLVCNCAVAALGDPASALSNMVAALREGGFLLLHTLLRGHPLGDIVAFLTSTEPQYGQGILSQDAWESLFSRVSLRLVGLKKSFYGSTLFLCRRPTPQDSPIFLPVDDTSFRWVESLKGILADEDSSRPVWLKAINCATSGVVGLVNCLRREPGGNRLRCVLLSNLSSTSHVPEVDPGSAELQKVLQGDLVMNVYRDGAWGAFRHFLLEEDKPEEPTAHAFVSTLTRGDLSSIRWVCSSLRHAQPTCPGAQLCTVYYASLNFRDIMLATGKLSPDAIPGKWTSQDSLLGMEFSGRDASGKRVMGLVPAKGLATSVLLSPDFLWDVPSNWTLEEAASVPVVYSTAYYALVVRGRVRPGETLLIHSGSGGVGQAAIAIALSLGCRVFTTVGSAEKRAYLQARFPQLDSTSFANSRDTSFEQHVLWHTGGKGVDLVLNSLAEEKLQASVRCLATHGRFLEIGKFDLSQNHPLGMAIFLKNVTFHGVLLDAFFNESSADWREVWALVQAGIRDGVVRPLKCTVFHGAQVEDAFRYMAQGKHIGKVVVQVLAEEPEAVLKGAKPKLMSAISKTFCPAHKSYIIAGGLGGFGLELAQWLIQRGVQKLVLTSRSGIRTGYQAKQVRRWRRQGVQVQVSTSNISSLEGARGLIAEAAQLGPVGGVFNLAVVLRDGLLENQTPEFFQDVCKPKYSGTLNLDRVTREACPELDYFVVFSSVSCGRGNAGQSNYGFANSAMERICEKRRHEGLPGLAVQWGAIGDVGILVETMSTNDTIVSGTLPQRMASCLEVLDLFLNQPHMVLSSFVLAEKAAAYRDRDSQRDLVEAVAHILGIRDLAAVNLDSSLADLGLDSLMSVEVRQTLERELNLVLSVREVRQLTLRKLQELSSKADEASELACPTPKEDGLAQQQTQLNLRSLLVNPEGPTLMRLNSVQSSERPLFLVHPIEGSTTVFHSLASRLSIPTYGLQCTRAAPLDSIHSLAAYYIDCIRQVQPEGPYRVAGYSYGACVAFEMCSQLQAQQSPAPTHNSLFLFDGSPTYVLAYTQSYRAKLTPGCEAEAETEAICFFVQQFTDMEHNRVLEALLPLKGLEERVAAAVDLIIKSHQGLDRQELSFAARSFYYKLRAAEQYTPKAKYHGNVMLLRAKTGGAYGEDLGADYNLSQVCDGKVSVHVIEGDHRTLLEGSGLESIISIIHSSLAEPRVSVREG
GRIN3A LBD mod – NR3A (human) ligand-binding domain modulation. NR3A LBD differential scanning fluorimetry, Tm shift; 0% = protein alone, 100% = glycine-bound protein. actives 2.5% (n = 340,000). Tm shift relative to glycine control, % at 25 µM;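 active = melting temperature shift of at least 10% of the positive control shift, at one fixed dose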
Myeloid diff MLP – compounds promoting myeloid differentiation | ER-HoxA9 myeloid progenitors, lysozyme-GFP differentiation, flow cytometry | actives 1% (n = 360,000) | calls only at 10 µM;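 active = normalized GFP-positive differentiation at or above the plate's own cutoff, the solvent-only control mean plus 3 SD; inconclusive = no clear call, values can overlap the other calls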;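 note: cells exposed to compound for four days before flow analysis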
rCAG binder – binds r(CAG) RNA repeats; r(CAG) RNA repeat, TO-PRO-1 dye displacement fluorescence; inhibition, % at 3 µM; actives 1.3% (n = 370,000); AID 651821;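 active = inhibition above the plate cutoff, the mean of all test compounds on that plate plus 3 SD, cut at about 35% in these data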;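 note: higher means more dye released from RNA so lower well fluorescence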
MPTP inh – blocks calcium-induced mitochondrial swelling; isolated mouse mitochondria, Ca2+ swelling absorbance, 30 min; inhibition, % at 10 µM; actives 1.4% (n = 360,000); AID 602449;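 active = inhibition of 50% or more, scaled per plate between neutral and stimulator controls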
FAS-TE conf – confirmation of human fatty acid synthase thioesterase inhibitors | shares compounds with FAS-TE inh | recombinant FAS-TE, OMFH fluorogenic substrate, fluorescence | inhibition, % at 15 µM | actives 45% (n = 2,300) | AID 624325;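 active = compounds inhibiting the enzyme by at least 50% at 15 µM in any one of the replicates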
Large screens that a line does not name were inactive (follow-up assays come after a bar, where shown). Shown are actives, neighbours in structure and some others; about 5.7% of the full set was active somewhere.

C[C@H]1CN([C@@H](C)CO)C(=O)Cc2cc(NS(=O)(=O)c3ccc(Cl)cc3)ccc2O[C@@H]1CN(C)C(=O)Nc1cccc2ccccc12	none
Cc1ccc(CN2CC(=O)N3[C@H]4c5ccccc5OC[C@@H]4[C@H](c4ccccc4)[C@]3(C)C2=O)cc1	FAS-TE inh 51 | FAS-TE conf inactive
O=C(CN1C(=O)NC2(CCCCCC2)C1=O)Nc1ccc(Cl)c([N+](=O)[O-])c1	FAS-TE inh 58 | FAS-TE conf 70
O=C(Nc1ccc(F)cc1)c1nc(S(=O)(=O)Cc2ccccc2)ncc1Cl	FAS-TE inh 57, Myeloid diff MLP inconclusive | FAS-TE conf 58
CCS(=O)(=O)c1ccc2oc(Nc3ccc(C(C)(C)C)cc3)nc2c1	FAS-TE inh 76 | FAS-TE conf 52
CCc1nc2c(OCc3ccc4c(c3)OCO4)cccn2c1N(C=O)Cc1ccccc1	none (no result: GRIN3A LBD mod)
COCCN(C(=O)CSc1n[nH]c(-c2ccccc2)n1)c1c(N)n(CC(C)C)c(=O)[nH]c1=O	none
Cc1ccc(-c2nc3c(C)cc(Br)cn3c2Cc2ccccc2C(F)(F)F)cc1	none (no result: FAS-TE inh, GRIN3A LBD mod, Myeloid diff MLP, MPTP inh)
O=C1[C@H]2[C@@H](c3ccc(F)cc3)N3C(=O)N(c4cccc(Cl)c4)C(=O)[C@@]3(Cc3ccc(Cl)cc3)[C@H]2C(=O)N1C1CCCCC1	FAS-TE inh 86 | FAS-TE conf inactive
O=C1NC(c2ccc3c(c2)OCO3)c2c(-c3ccccc3)n[nH]c21 (stereo not drawn)	none (no result: FAS-TE inh, GRIN3A LBD mod, Myeloid diff MLP, MPTP inh)
CC(=O)OCC1OC(OC2C[C@]3(C)C(CC(O)C4C([C@](C)(CCC=C(C)C)OC5OC(CO)C(O)C(O)C5O)CC[C@]43C)[C@@]3(C)CCC(O)C(C)(C)C23)C(O[C@@H]2OC(C)C(O)C(O)C2O)C(O)C1O (stereo partly drawn)	none (no result: rCAG binder)
O=C(Cc1c(Cl)cccc1Cl)OCC(=O)c1ccc[nH]1	none (no result: GRIN3A LBD mod)
CC(C)(C)OC(=O)N1CCC(c2cc(=O)n3[nH]cc(C(=O)Nc4ccc(F)c(Cl)c4)c3n2)CC1	FAS-TE inh 77 | FAS-TE conf 64
Cc1ccc(S(=O)(=O)Oc2ccc(/C=C3/N=C(c4ccccc4)OC3=O)cc2)cc1	FAS-TE inh 53.6 | FAS-TE conf inactive
CC(C)(C)c1ccc(OCCC(=O)OCC(=O)NC2CCCCC2)cc1	FAS-TE inh 57 | FAS-TE conf 55
O=C1OCCN1C(=O)[C@H]1[C@H](c2ccc([N+](=O)[O-])cc2)C(c2ccc(F)cc2)=NN1c1ccccc1	FAS-TE inh 84 | FAS-TE conf inactive
C=C1CCC[C@]2(C)C[C@H]3OC(=O)C(CN4CC(C)OC(C)C4)[C@H]3C[C@@H]12 (stereo partly drawn)	none
CC1(C(=O)NCc2cccc3ccccc23)CCN1Cc1cccc2c1OCO2 (stereo not drawn)	none (no result: GRIN3A LBD mod)
O=C(Nc1ccc(NC(=O)c2ccc(Cl)cc2Cl)cc1)c1cccs1	none
COc1ccc(-c2cc3nc4c(c(N5CCC6(CC5)OCCO6)n3n2)CCC4)cc1	FAS-TE inh 51 | FAS-TE conf inactive
CCOC1=C2[C@H]([C@H]3C(=O)N(c4ccccc4)C(=O)[C@H]3C1)[C@@H](C(C)C)N(S(=O)(=O)c1ccc(C)cc1)[C@H]2c1ccccc1	FAS-TE inh 57.6 (no result: GRIN3A LBD mod) | FAS-TE conf inactive
CCN(CC)S(=O)(=O)c1ccc(-n2cnc3cc(C)c(C)cc32)nc1	FAS-TE inh 57.0 | FAS-TE conf 60.7
CCCN1/C(=C2/SC(=S)N(CC)C2=O)C=Cc2ccccc21	none
O=S(=O)(c1ccc(-c2csc(-c3cccnc3)n2)cc1)N1CCCC1	FAS-TE inh 81 | FAS-TE conf 86
COC(=O)[C@]1(Cc2ccccc2)N[C@H](c2ccc(-c3cccc(Cl)c3)cc2)[C@@H]2C(=O)N(C)C(=O)[C@@H]21	FAS-TE inh 91 | FAS-TE conf inactive
Cc1cc(/C=C(\C#N)C(=O)Nc2ccc(Cl)cc2)c(C)n1-c1ccc(N2CCOCC2)c([N+](=O)[O-])c1	FAS-TE inh 78.9, Myeloid diff MLP inconclusive | FAS-TE conf inactive
COc1ccc(S(=O)(=O)N2CCCCC2)cc1NC(=O)c1ccc2ccccc2n1	FAS-TE inh 53 | FAS-TE conf inactive
O=C(O)COc1ccc(/C=C/c2nc(-c3ccccc3O)n[nH]2)cc1	none
